What all share (assay): qHTS profiling for inhibitors of Plasmodium falciparum proliferation (AID 504749); note: nearly all actives have a fitted effect of over 60% in size
Conditions in all cases: P. falciparum in erythrocytes, SYBR Green DNA, 72 h; series mostly up to 28.7 µM
(In general: qHTS replaces the single test concentration by a dilution series.)

In assay [1] the test system is DFO2036. An outline of the steps:
(§1)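 SYBR Green fluorescence of parasite DNA, read after lysis and overnight dark incubation, measured growth over 72 h in erythrocyte culture at 0.3% parasitemia and 2.5% hematocrit. Data normalised to DMSO and 0.29 uM artemisinin, with plate-drift correction.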

The subject of assay [2] is DIV30. An outline of the steps:
as §1

Assay [3] relates to Dd2. An outline of the steps: as §1
The subject of assay [4] is ECU. The procedure, abridged:
as §1

In assay [5] the test system is FAB9. An outline of the steps:
as §1

Assay [6] deals with HB3. The procedure, abridged:
as §1

Assay [7] relates to JCK. The procedure, abridged: as §1
For assay [8], the system named is N140. The procedure, abridged: as §1
Assay [9] relates to P93_24. An outline of the steps: as §1
Assay [10] deals with P94_40. An outline of the steps:
as §1

The subject of assay [11] is PAD. The procedure, abridged: as §1
Assay [12] concerns PC15. The procedure, abridged:
as §1

Assay [13] has as its system PC26. An outline of the steps: as §1
The subject of assay [14] is PC49. The procedure, abridged: as §1
The subject of assay [15] is SC27B. An outline of the steps:
as §1

The subject of assay [16] is TAB109. An outline of the steps: as §1
For assay [17], the system named is DIV14. The procedure, abridged:
as §1

Assay [18] concerns ICS. The procedure, abridged:
as §1

Assay [19] has as its system DIV17. An outline of the steps: as §1
Assay [20] concerns GB4. The procedure, abridged:
as §1

Inconclusive results are not listed. Active and inactive are the calls of the source. Calls come from the whole dose curve; as a rule, active = well fitted inhibition curve with a large enough effect; inconclusive = small, poorly fitted or top-dose-only effect; inactive = flat fitted curve, though single readings scatter.
Potency is the fitted concentration of half-maximal effect.

Take `O=c1oc2cc(O)ccc2s1`: the Potency result in assay [1], in assay [2], in assay [3], in assay [4], in [5] and in assay [6] was “inactive” each time. The Potency entry in [7], in assay [8], in assay [9], in assay [10], in assay [11] and in assay [12] was “inactive” each time. The Potency entry in assay [13], in assay [14], in assay [15] and in assay [16] was “inactive” in each case.
Take `COC1=C(OC)C(=O)C(CCCCCCCCCCO)=C(C)C1=O`: the Potency entry in assay [1], in assay [17], in assay [2], in assay [3], in [4] and in [5] was “inactive” each time. In addition, the Potency entry in assay [6], in [18], in assay [7], in [8], in assay [9] and in assay [11] was “inactive” throughout. The Potency result in assay [12], in assay [13], in assay [14], in [15] and in assay [16] was “inactive” throughout.
For the molecule `CCCCN(CCCC)CCC(O)c1cc2c(Cl)cc(Cl)cc2c2cc(C(F)(F)F)ccc12` (centres undefined), the Potency in assay [1] is 0.0089 µM (active); in assay [2], 0.0102 µM (active); in [3], 0.0028 µM (active); in [4] it was 0.0079 µM (active); in assay [5] it was 0.0112 µM (active); in assay [6], 0.0063 µM (active). Moreover, the Potency in assay [18] is 0.0006 µM (active); in assay [7], 10 µM (active); in assay [8], 0.0032 µM (active); in assay [9] it was 0.0056 µM (active); in [10], 0.0032 µM (active); in assay [11], 0.0045 µM (active). Besides, the Potency in assay [12] is 0.0089 µM (active); in assay [13] it was 0.0102 µM (active); in [15], 0.0126 µM (active); in assay [16], 0.0071 µM (active).
For `O=C1CCc2ccc(OCCCCN3CCN(c4cccc(Cl)c4Cl)CC3)cc2N1`, the Potency result in assay [17], in assay [19], in assay [2], in assay [5], in assay [20] and in assay [7] was “inactive” throughout. The Potency result in assay [13] and in assay [14] was “inactive” in each case. Also, the Potency in [18] was 11.2 µM (active); in assay [9], 10 µM (active).
For `C=C(c1ccc(C(=O)O)cc1)c1cc2c(cc1C)C(C)(C)CCC2(C)C`, the Potency entry in assay [1], in assay [19], in assay [2], in [4], in [5] and in assay [20] was “inactive” in each case. Besides, the Potency entry in assay [7], in assay [8], in [9], in assay [10], in assay [11] and in assay [12] was “inactive” throughout. The Potency result in assay [13], in assay [14], in assay [15] and in assay [16] was “inactive” throughout. Moreover, the Potency in assay [18] is 8.91 µM (active).
Consider `Cc1c(C(=O)NN2CCCCC2)nn(-c2ccc(Cl)cc2Cl)c1-c1ccc(Cl)cc1`, for which the Potency in assay [17] is 13.5 µM (active); in [19] it was 13.5 µM (active); in assay [2], 12 µM (active); in [18] it was 11.2 µM (active); in assay [8], 8.91 µM (active); in assay [9] it was 10 µM (active). The Potency was 11.2 µM (active) in [10], 16.9 µM (active) in [13] and 10 µM (active) in [15]. Moreover, the Potency result in assay [7] is “inactive”.
As to `NNc1nncc2ccccc12`, the Potency was 6.42 µM (active) in [17]; 5.1 µM (active) in assay [19]; 3.98 µM (active) in assay [3]; 3.98 µM (active) in assay [6]; 1.41 µM (active) in assay [18]; 3.98 µM (active) in [9]. The Potency in assay [10] was 3.55 µM (active). The Potency entry in [14] was “inactive”.
For `COCCCOc1ccnc(CS(=O)c2nc3ccccc3[nH]2)c1C` (centres undefined), the Potency result in assay [1], in assay [2], in assay [4], in assay [5], in [20] and in [6] was “inactive” throughout. Also, the Potency entry in assay [7], in assay [8], in [10], in [12], in assay [14] and in assay [15] was “inactive” in each case. Also, in assay [16], the Potency entry is “inactive”. Besides, in [13], the Potency was 19 µM (active).
Take `O=C(O)c1cn(-c2ccc(F)cc2)c2cc(N3CCNCC3)c(F)cc2c1=O`: the Potency result in [19], in assay [2], in assay [4], in [5], in assay [6] and in assay [7] was “inactive” each time. For the same molecule, the Potency result in assay [8], in assay [11], in assay [12], in [13], in assay [14] and in assay [15] was “inactive” throughout.
`Cc1ccc(NC(=O)c2ccc(CN3CCN(C)CC3)cc2)cc1Nc1nccc(-c2cccnc2)n1`: the Potency is 15.1 µM (active) in [17]; 15.1 µM (active) in assay [19]; 12 µM (active) in assay [2]; 10 µM (active) in [3]; 8.91 µM (active) in assay [4]; 15.1 µM (active) in [20]. For the same molecule, the Potency was 11.2 µM (active) in assay [18]; 8.91 µM (active) in assay [8]; 10 µM (active) in assay [9]; 11.2 µM (active) in assay [10]; 10 µM (active) in [11]; 15.1 µM (active) in assay [13]. Also, in [16], the Potency was 10 µM (active).
Consider `Cc1cc(=O)oc2cc(O)ccc12`, for which the Potency entry in assay [17], in [19], in assay [2], in [5], in assay [20] and in assay [9] was “inactive” each time. Moreover, the Potency entry in assay [10] and in assay [11] was “inactive” in each case. The Potency in assay [7] was 2 µM (active); in assay [12], 1.12 µM (active).
In the case of `Cc1cc(C2CCCCC2)n(O)c(=O)c1`, the Potency entry in [3] and in assay [14] was “inactive” in each case. For the same molecule, the Potency in assay [5] is 3.55 µM (active); in assay [20], 6.42 µM (active); in [18], 3.55 µM (active); in [9] it was 3.16 µM (active); in assay [12], 3.16 µM (active).
Take `Cc1nc2n(c(=O)c1CCN1CCC(c3noc4cc(F)ccc34)CC1)CCCC2`: the Potency entry in assay [1], in assay [19], in [2], in assay [3], in assay [4] and in assay [5] was “inactive” in each case. Besides, the Potency entry in [20], in assay [6], in assay [7], in assay [8], in assay [9] and in [10] was “inactive” in each case. Besides, the Potency entry in assay [11], in [12], in [13], in assay [14], in assay [15] and in assay [16] was “inactive” each time. Also, in [18], the Potency is 12.6 µM (active).
Consider `CC1=C(C)C(=O)C(C(CCCCCC(=O)O)c2ccccc2)=C(C)C1=O` (centres undefined), for which the Potency entry in assay [1], in [3], in [4], in [5], in [6] and in assay [18] was “inactive” each time. Further, the Potency result in assay [7], in assay [9], in [10], in assay [11], in assay [12] and in assay [14] was “inactive” throughout. In addition, the Potency entry in assay [16] is “inactive”.
As for `Cc1nc(Nc2ncc(C(=O)Nc3c(C)cccc3Cl)s2)cc(N2CCN(CCO)CC2)n1`, the Potency result in assay [1], in assay [5], in [7] and in assay [16] was “inactive” in each case. Besides, the Potency in [19] was 13.5 µM (active); in assay [2], 13.5 µM (active); in [20], 15.1 µM (active); in assay [18], 7.08 µM (active); in assay [8], 14.1 µM (active).
Regarding `Nc1nc(Cl)nc2c1ncn2[C@H]1C[C@H](O)[C@@H](CO)O1`, the Potency result in [1], in assay [3], in [4], in assay [5], in assay [6] and in [18] was “inactive” throughout. For the same molecule, the Potency result in assay [7], in assay [8], in assay [9], in [10], in assay [11] and in assay [12] was “inactive” each time. Also, the Potency entry in assay [14], in assay [15] and in assay [16] was “inactive” throughout.
On to `CC[C@]1(O)C[C@H]2CN(CCc3c([nH]c4ccccc34)[C@@](C(=O)OC)(c3cc4c(cc3OC)N(C=O)[C@H]3[C@@](O)(C(=O)OC)[C@H](OC(C)=O)[C@]5(CC)C=CCN6CC[C@]43[C@@H]65)C2)C1`, for which the Potency in assay [1] was 1.78 µM (active); in assay [2], 3.38 µM (active); in assay [3] it was 0.199 µM (active); in assay [6], 0.447 µM (active); in assay [18] it was 0.1 µM (active); in assay [8], 3.55 µM (active). Besides, the Potency in assay [10] was 3.16 µM (active); in assay [15] it was 1.58 µM (active); in assay [16] it was 2 µM (active). For the same molecule, the Potency result in assay [12] and in [14] was “inactive” each time.
Consider `CCCCCCCCOc1ccccc1C(=O)Nc1ccc(C(=O)OCC[N+](C)(CC)CC)cc1`, for which the Potency in assay [1] was 8.91 µM (active); in [4] it was 10 µM (active); in assay [20], 12 µM (active); in assay [18], 8.91 µM (active); in [9], 12.6 µM (active); in assay [16], 7.94 µM (active). The Potency result in [5] was “inactive”.
For `O=C(OC1C[C@H]2CC[C@@H](C1)[N+]21CCCC1)C(O)(c1ccccc1)c1ccccc1` (some centres undefined), the Potency in [2] is 4.78 µM (active); in assay [3], 0.0891 µM (active); in assay [4], 5.01 µM (active); in assay [20] it was 4.26 µM (active); in assay [9], 2.24 µM (active); in assay [10] it was 4.47 µM (active). Also, the Potency in assay [16] is 3.55 µM (active). Moreover, the Potency entry in assay [7], in assay [12] and in assay [14] was “inactive” throughout.
